FAS-TE inh – inhibitors of human fatty acid synthase thioesterase domain; P49327; recombinant FAS-TE, OMFH fluorogenic substrate, fluorescence endpoint; inhibition, % at 15 µM; 360,000 compounds, 0.67% hits;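 active = compounds whose normalised, plate-corrected inhibition of enzyme fluorescence in the single-dose primary screen is 50% or more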
aDG glyco up – increases alpha dystroglycan glycosylation; Pro5-aDG cells, alpha-DG glycosylation AlphaScreen (IIH6); 0% Pro5, 100% B10-LARGE cell signal; activation, % at 10 µM; 360,000 compounds, 0.22% hits; AID 624168;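 active = activation of at least 8% versus controls, or a plate z-score of at least 8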;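 note: Pro5 are CHO cells carrying HIG-tagged alpha-DG that lacks glycosylation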
CRFR2-BP ag – agonists of human CRF-binding protein/CRF-R2 receptor complex; HEK293 CRF-R2/CRF-BP, calcium dye fluorescence (FLIPR); percent of saturating CRF peptide response; activation, % at 13.2 µM; 350,000 compounds, 0.46% hits;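 active = activation of at least 50%, plus an integration ratio under a set limit after plate pattern correction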
Cardio protect – protects H9c2 cardiomyocytes from peroxide injury; H2O2 injury protection, ATPLite, 2 h; protection from H2O2 cell death, % at 20 µM; 360,000 compounds, 0.63% hits; AID 588492;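 active = compounds giving at least 50% protection of heart cells from peroxide-induced death in the single-dose screen, raw or plate-pattern-corrected value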
PfG6PD inh – PfG6PD (Plasmodium falciparum) enzyme inhibition. inhibition, % at 20 µM. PfGluPho enzyme, NADPH resazurin-diaphorase fluorescence. 350,000 compounds, 0.78% hits. AID 504690;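 active = inhibition reaching at least a set limit at 20 µM in the primary screen, cut at about 59% in these data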
CRFR2-BP antag – antagonists of CRF-binding protein/CRF-R2 receptor complex; HEK293 CRF-R2/CRF-BP, CRF-induced calcium fluorescence; inhibition, % at 11.8 µM; 350,000 compounds, 0.59% hits; AID 588475;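 active = inhibition of the ligand-induced calcium signal above about 50% at the single tested concentration, limit read from the data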
PfGluPho conf – confirmation of Plasmodium falciparum G6PD inhibitors | inhibition, % at 20 µM | shares compounds with PfG6PD inh | AID 504753 | recombinant PfGluPho, NADPH-diaphorase-resazurin fluorescence | 2,400 compounds, 34% hits;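 active = inhibition of at least 50% at 20 µM in any single replicate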
Diaphorase 10uM – diaphorase inhibition or oxidation at 10 uM NADPH | shares compounds with PfG6PD inh | diaphorase-coupled resazurin reduction, fluorescence, NADPH 10 uM | inhibition, % at 20 µM | 820 compounds, 39% hits;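 active = average inhibition reaching 50% or more with the compound at 20 µM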;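 note: resorufin red fluorescence formed as diaphorase reduces resazurin using NADPH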
Diaph ctr 30uM – diaphorase inhibition or oxidation at 30 uM NADPH. shares compounds with PfG6PD inh. inhibition, % at 20 µM. Diaphorase/resazurin coupled assay, resorufin fluorescence. 820 compounds, 29% hits;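 active = inhibition averaging 50% or more, tested at 20 µM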
Large screens that a line does not name were inactive (follow-up assays come after a bar, where shown). The list is not random: actives were taken first. Their share in the collection is about 3.2%.

CSC1=NS(=O)(=O)c2c(C)nn(C)c2S1	PfG6PD inh 63 | PfGluPho conf inactive
O=S(=O)(Nc1cccc2ncccc12)c1cccs1	PfG6PD inh 99 | PfGluPho conf 61 | Diaphorase 10uM 62 | Diaph ctr 30uM 56
O=C(CCC(=O)Nc1ccc(F)cc1)N/N=C/c1ccccc1	none
Cc1ccc(NC(=O)CSc2ccc(Br)cc2)cc1S(=O)(=O)N1CCOCC1	none
COc1cc(NC(=O)c2ccc(-c3cccnc3)c3ccoc23)cc(OC)c1OC	none (no result: CRFR2-BP ag, PfG6PD inh, CRFR2-BP antag)
COc1cc(/C=N/N2C(C)CCCC2C)cc(OC)c1O (stereo unspecified)	PfG6PD inh 84 | PfGluPho conf inactive
Cc1ccc(Nc2nnc(-c3ccc4c(c3)OCO4)o2)c(C)c1	PfG6PD inh 70 | PfGluPho conf inactive
COc1ccc(N(CC(=O)NCc2cccnc2)S(=O)(=O)c2ccccc2)c(OC)c1	none
Cc1cc(C)c(C)c(S(=O)(=O)Nc2ccccc2N2CCOCC2)c1C	PfG6PD inh 65 | PfGluPho conf inactive
O=C(c1ccc(Cl)c(S(=O)(=O)N2CCOCC2)c1)N1CCCCCC1	none
O=C(c1ccccc1)N1CCC(=O)N(C(CO)Cc2ccccc2)CC1 (stereo unspecified)	none
O=C1C=C(c2ccccc2)C(=O)N1Nc1ccccc1	PfG6PD inh 60 | PfGluPho conf inactive
CC1=CC(=O)C(C(C)C)=C/C1=N/OS(=O)(=O)c1ccccc1	CRFR2-BP ag 50.9, PfG6PD inh 104.6 | PfGluPho conf 95.6 | Diaphorase 10uM 72.7 | Diaph ctr 30uM 77.4
COc1ccc(N2C(=S)N(C(=O)c3ccccc3)C(=Nc3ccccc3)C2=Nc2ccccc2)cc1	PfG6PD inh 64 | PfGluPho conf inactive
CSCCOC(=O)C1=C(C)Nc2ccc(C)cc2S1	PfG6PD inh 60 | PfGluPho conf inactive
O=C1C=C(NCc2ccccc2)c2ccccc2C1=O	aDG glyco up 8.7, PfG6PD inh 118 | PfGluPho conf inactive
Cc1ccc2nc(-c3ccc4c(c3)OCCO4)cn2c1	PfG6PD inh 109.0 | PfGluPho conf 58.3 | Diaphorase 10uM 73.5 | Diaph ctr 30uM 61.5
O=[N+]([O-])c1ccc(-c2c[nH]c(=S)[nH]2)cc1	PfG6PD inh 64 | PfGluPho conf inactive
O=C1CCCC(=O)C1C(c1ccc(Cl)cc1)C1C(=O)CCCC1=O	PfG6PD inh 77 | PfGluPho conf inactive
Cc1cccc(NC(=O)c2cc3ccccc3o2)c1	PfG6PD inh 65 | PfGluPho conf inactive
Nc1c(C(=O)OCC2CCCO2)c2nc3ccccc3nc2n1C1CCCC1 (stereo unspecified)	none | PfGluPho conf inactive
CCN(CC)c1ccc(NC(=O)COC(=O)COc2ccccc2[N+](=O)[O-])cc1	none
COc1ccc(N2CC(NC(=O)N3CCc4ccccc43)CC2=O)cc1OC (stereo unspecified)	none
COc1ccc(-c2cn3cc(C)ccc3n2)cc1OC	PfG6PD inh 61 | PfGluPho conf inactive
COc1ccc(C2=CC(=O)N(Nc3ccccc3)C2=O)cc1	none
Cc1ccc(C(=O)N/C(=C\c2cn(C)c3ccccc23)C(=O)NCCN2CCOCC2)cc1	none
COCCn1c(SCC(=O)N2CC(=O)Nc3ccccc32)nc2ccccc21	none
COc1ccccc1/C=N/NC(=O)CC(=O)Nc1ccc(Cl)c(Cl)c1	PfG6PD inh 106.3 | PfGluPho conf inactive
Cc1ccc(OCCCC(=O)NC2CCCCC2)cc1	none
Cc1cccc(C(=O)Nc2ccc(C(=O)c3ccccc3)cc2)c1	PfG6PD inh 63 | PfGluPho conf inactive
Cc1nn(CCCC(=O)Nc2cc(Oc3ccc(F)cc3)cc([N+](=O)[O-])c2)c(C)c1[N+](=O)[O-]	none
